Many of the other results were omitted from the sample, so hits are more common in it than they were.
Tgondii IFNg: inhibitors of Toxoplasma gondii growth with IFN-gamma; Toxoplasma gondii growth in IFN-gamma-treated host cells; active compounds read low; activity change, negative = inhibition, % (test concentration not listed); actives 3.8% (n = 69,000); in the data active means activity change below about -70%, passing the limit was not always enough;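 further: host cells are HeLa cells infected with Toxoplasma gondii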
* marks the source's active call; other numbers are inactive results; i = inactive; ! = not confirmed by another sample.

SMILES	Tgondii IFNg
Cc1ccc(C(=O)NCCc2sc(-c3ccc(F)cc3)nc2C)cc1	-57.8
CCN1c2ccccc2C(=O)NC12CCN(C(=O)Nc1cccc(OC)c1)CC2	-30.0
Nc1nc(Nc2ccc(S(N)(=O)=O)cc2)nn1C(=O)c1c(F)cccc1F	-71.8*
CCc1cc(C(=O)Nc2nc3c(s2)CCCCCC3)n(C)n1	-20.3
O=C1CC2(CCN(C(=O)NCc3ccc(F)cc3)CC2)Oc2ccccc21	198.0
CCc1[nH]c2c(CNC(=O)CCn3c(C)cccc3=O)cc(F)cc2c1C	21.6
CN(C)S(=O)(=O)N1C[C@H](OCc2ccccn2)[C@@H]2OCCC[C@@H]21	0.5
CC(=O)NCCc1csc(C2CCCN(C(=O)/C=C/c3cccc(Cl)c3)C2)n1 (centres undefined)	-15.2
COc1cccc(-c2ccc3c(c2)O[C@@H](CN(C)Cc2cccnc2)[C@@H](C)CN([C@H](C)CO)S3(=O)=O)c1	30.3
Cc1ccc(-c2csc(NC(=O)c3ccccc3)n2)c(C)c1	49.3
Cc1cc(C(F)(F)F)nc(CCNC(=O)[C@@H]2C[C@@H](N)CN2)n1	2.9
Cc1oc(-c2ccccc2)nc1Cn1nnc(-c2nc(-c3ccc(OC(F)(F)F)cc3)no2)c1C	-40.2
O=C(NC1CCCC1)c1nc(Nc2ccc(F)cc2)c2ccccc2n1	-62.3
CCN1C[C@]23CN(C(=O)c4cn(C)c5ccccc45)C[C@@H](C[C@H]2S1(=O)=O)O3	2.8
C=CC1CN2CCC1CC2[C@@H](O)c1ccnc2ccc(OC)cc12 (some centres undefined)	-60.0
O=C(C1COCCO1)N1Cc2cnn(Cc3ccc(F)cc3)c2C1 (centres undefined)	21.8
COc1ccc(C(=O)NCCc2csc(-c3ccc(Cl)cc3)n2)c(OC)c1	-85.5*
CO[C@@]12[C@@H]3NC3CN1C1=C(C(=O)C(N)=C(C)C1=O)[C@@H]2COC(N)=O (some centres undefined)	-79.9*
Cc1cccc(-c2nc(CCNC(=O)c3ccc(C)c(C)c3)cs2)c1	i
CCOc1cccc(C2c3[nH]c4ccccc4c3CCN2C(=O)c2ccco2)c1 (centres undefined)	-109.4*
NC(=O)c1cc(-c2ccccc2)sc1NC(=O)c1cccs1	-82.9*
Cc1oc(C2CCN(S(=O)(=O)c3cccc(F)c3)CC2)nc1C(=O)N1CCOCC1	29.4
O=C(O)c1cccc(-c2ccc3c(c2)OCO3)c1	-74.6*
CCCCOc1ccc(C(=O)NCCc2csc(-c3ccc(Cl)cc3)n2)cc1	-48.7
Cc1ccccc1-c1ccc([C@@H]2[C@@H](CO)N3CCCCN(S(=O)(=O)Cc4ccccc4)C[C@H]23)cc1	-59.9
SMILES	Tgondii IFNg
Cc1oc(-c2ccc(OC(C)C)cc2)nc1CSc1nc2c(=O)[nH]cnc2n1C	-33.1
CCc1ccc(NC(=O)Cn2ncc3c(N4CCCCCC4)ncnc32)cc1	-34.5
Cc1cccc(CNC2=NCCNC23CCN(S(=O)(=O)c2ccc(CC(C)C)cc2)CC3)c1	-62.9
COCCN1C(=O)N(C2Cc3ccccc3C2)C(=O)C12CCN(Cc1ccc(NC(C)=O)cc1)CC2	-13.3
CN(C)CCNC(=O)c1cc(-c2ccn(-c3ccccc3)n2)n2ccccc12	-106.0*
CCC(=O)Oc1ccc(NC(=S)Nc2c(C)cc(C)cc2C)cc1	11.4
Cc1cccc(-n2cc(CN3CCN4CCN(C)CC4C3)cn2)c1 (centres undefined)	4.4
CCn1ccc(C(=O)N2CCCN(CC3CC3)C(C(C)C)C2)cc1=O (centres undefined)	0.8
Brc1ccc2[nH]c3c(Br)cc(Br)cc3c2c1	15.9
Cc1cccc(-c2nnc(-c3nc(NCCc4c(C)noc4C)c4ccccc4n3)o2)c1	-16.8
c1ccc2c(c1)OCC(c1csc3ncnc(N4CCCCC4)c13)O2 (centres undefined)	-89.8*
COc1ccc(CNC(=O)Cn2c(=O)n(Cc3ccc(F)cc3)c(=O)c3ccccc32)cc1	-72.8*
COc1ccc(S(=O)(=O)NCc2nc(-c3ccccc3)oc2C)cc1	19.6
Cc1ccc(S(=O)(=O)N=Nc2c(O)[nH]c3ccccc23)cc1	30.8
Fc1ccc(C(c2ccccc2)(c2ccccc2F)n2ccnc2)cc1 (centres undefined)	-70.9*
CCOCC12CCCOC1CCN(C(=O)CS(C)(=O)=O)C2 (centres undefined)	6.4
CCN1c2cc(C)ccc2-n2cccc2C12CCN(S(=O)(=O)c1ccc(C(C)C)cc1)CC2	-27.6
c1ccc(-c2nn3c(c2-c2ccnc4cc(OCCN5CCOCC5)ccc24)CCC3)nc1	-77.8*
Cc1nnc(-c2ccccc2-c2ccc(-c3ccn[nH]3)cc2)o1	4.8
CCN1c2cc(C)ccc2-n2cccc2C12CCN(C(=O)NC(C)C(=O)OC)CC2 (centres undefined)	62.9
COc1cc(-n2ccnc2-c2ccc3c(c2)OCCO3)cc(OC)c1OC	47.5
c1ccc(C2CN(Cc3ccco3)C(c3ccccc3)O2)cc1 (centres undefined)	10.3
COc1ccc(CNC(=O)Cn2c(N)nc(C)c(C)c2=O)cc1	-29.0
COc1ccc2c(c1)NC1(CCN(C(=O)Nc3cc(Cl)ccc3C)CC1)c1cccn1-2	134.9
CCN1c2cc(C)ccc2-n2cccc2C12CCN(C(=O)Nc1ccc(F)cc1F)CC2	-21.0
SMILES	Tgondii IFNg
COc1ccc(CCn2c(-c3cnn(C)c3C)n[nH]c2=O)cc1	4.6
COc1cccc(C(=O)NCCc2csc(-c3ccccc3)n2)c1	491.3
CSc1cc(-c2ccc(Cl)cc2)[nH]c(=O)c1C#N	56.1
C/C(=N\NC(=S)N1CCC1)c1ccccn1	-79.8*
COc1cc(-c2coc3cc(OCc4ccccc4)c(OC)c(O)c3c2=O)cc(O)c1OC	-85.9*
COc1ccc(S(=O)(=O)Nc2ccc3c(c2)C(=O)N([C@H](C)CO)C[C@@H](C)[C@@H](CN(C)S(=O)(=O)c2ccc(Cl)cc2)OCCCC[C@H](C)O3)cc1	-117.2*
O=C(NCCc1csc(-c2ccc(F)cc2)n1)c1cccc(C(F)(F)F)c1	-34.3
CCOC(=O)c1c(CSC2CCCCC2)oc2ccc(O)cc12	-103.8*
COc1cccc(OC)c1C(=O)c1ccncc1	-23.8
CC(C)NC(=O)N1CCC2(CC1)CCn1c(-c3cnn(C)c3)cnc12	-5.2
CCCC(=O)N1CCc2c([nH]c3ccccc23)C12C(=O)Nc1ccc(Br)cc12 (centres undefined)	-81.6*
CCCc1nc(C)cc(-c2ccc(OC)nc2)n1	18.1
COc1cc2nccc(Oc3ccc(NC(=O)NC4CC4)c(Cl)c3)c2cc1C(N)=O	-43.2
S=c1[nH]nc(-c2ccncc2)n1-c1cccc(Cl)c1	14.7
CC(=O)N1CC[C@@H]2[C@H]1c1cc(-c3ccccc3)ccc1N[C@@H]2CO	40.5
COCCN1C(=O)CCc2cc(NS(=O)(=O)c3ccc(Cl)s3)ccc21	21.3
COc1ccc(-c2nc(CCNC(=O)c3ccc(Cl)cc3)cs2)cc1	80.3
COc1ccccc1-c1ccc2c(c1)[C@H]1[C@H](CCN1S(=O)(=O)c1ccc(C)cc1)[C@@H](CO)N2	-63.3
O=C(CCn1cc(Cl)cn1)N1C[C@@H]2[C@H](C1)[C@H]1CC[C@@H]2O1	2.1
c1ccc2c(c1)CC1(CCCCC1)n1nnnc1-2	27.8
Cc1cccc(NC(=O)c2nnn(Cc3nc(-c4ccccc4)oc3C)c2C)c1C	73.1
CC(=O)c1cc(-c2cccc3cccnc23)ccc1O	-27.5
CCC(=O)N1CCc2c([nH]c3ccccc23)C12C(=O)Nc1ccc(Br)cc12 (centres undefined)	-48.5
OC1CCC(Nc2ncc3nc(Nc4c(F)cc(F)cc4F)n([C@H]4CCOC4)c3n2)CC1 (some centres undefined)	-73.3*
CC(=O)N1CCC2(CC1)OC(=O)C(C)=C2C(=O)NCCCN1CCN(c2cc(C)ccc2C)CC1	-39.6

Screening results deposited in PubChem by Broad Institute.
